We go through 25 molecules from PubChem BioAssay AID651635 (National Center for Advancing Translational Sciences (NCATS), 2012).

The campaign covered roughly 400,000 compounds. About 1,900 (0.47%) were called active. Where a call stands in place of a potency, no number is given. Inconclusive results (about 14%) are left out. Calls come from the whole dose curve; as a rule, active = well fitted cell-killing curve with a large enough effect; inconclusive = small, poorly fitted or top-dose-only effect, or effect the other way; inactive = no such curve, though single readings can be large or run the other way. The full list was thinned out, with actives kept by preference.
Potency is the fitted concentration of half-maximal effect.

This experiment in a line: Viability Counterscreen for Primary qHTS for Inhibitors of ATXN expression. Note: nearly all actives have a fitted effect of over 40% in size. The conditions noted are these: S2 cells (HEK-293 line with an ATXN2-luciferase reporter) viability, CellTiter-Fluor protease fluorescence, 24 h; series mostly up to 56.7 µM.
For `Cc1nc2nc(NCc3cccc(Br)c3)[nH]n2c(=O)c1Cc1ccccc1`, the Potency entry is “inactive”.

Regarding `O=C(CCl)Nc1cccc(CP(=O)(c2ccccc2)c2ccccc2)c1`, the Potency was 14.1 µM (active).

With `OC[C@@H]1CN(Cc2ccncc2)C[C@H](n2cnc3c(N4CCN(c5ccccc5)CC4)ncnc32)O1`, the Potency result was “inactive”.

For `NNc1nnc(Cc2ccncc2)c2ccccc12`, the Potency entry is “inactive”.

In the case of `NC(N)=N/N=C/c1ccc(OCc2ccc(Cl)cc2Cl)cc1`, the Potency was 35.5 µM (active).

As for `NC(=O)NC(CC(=O)NNC(=O)c1ccccn1)c1ccc(Cl)cc1` (stereo not given), the Potency result was “inactive”.

Consider `CCOC(=O)[C@]12CCCC=C1N(Cc1cccc3ccccc13)C(=O)[C@H](CC(=O)NCC13CC4CC(CC(C4)C1)C3)C2`, for which the Potency result was “inactive”.

As to `Nc1ncnc2c1ncn2[C@@H]1O[C@H](CNC(=O)[C@H](N)Cc2cccnc2)[C@@H](O)[C@H]1O`, the Potency result was “inactive”.

On to `CCc1ccc2c(c1)C1(NN=C(c3ccccc3)S1)C(=O)N2` (stereo not given), for which the Potency was 3.16 µM (active).

Regarding `COC(=O)C1CCCCN1Cc1ccc2c(c1)CN(Cc1cc(OC)c3c(c1)OCO3)CCO2` (stereo not given), the Potency result is “inactive”.

In the case of `O=C(NCCOc1ccccc1)c1ccccc1F`, the Potency result is “inactive”.

Consider `COc1ccc(CCN2C(=O)C(C)=C(C)C2=O)cc1OC`, for which the Potency entry was “inactive”.

As for `CC1(C)OC(=O)C2=C(C[C@@H](C3CCCCC3)O[C@@H]2c2ccc(Cl)cc2)O1`, the Potency result was “inactive”.

As for `COc1ccc(/C(C)=N\NC(=O)c2ccc(-c3ccccc3)cc2)c(F)c1`, the Potency result was “inactive”.

Consider `COc1cccc(CN(C)C(=O)CC[C@H]2O[C@@H](n3cnc4c(NC(=O)c5ccccc5)ncnc43)[C@H](O)[C@@H]2O)c1`, for which the Potency result is “inactive”.

In the case of `CC1=NNC(=O)C1CCC(=O)N/N=C(\C)c1ccc(Cl)cc1` (stereo not given), the Potency result is “inactive”.

As for `CCCCN1C(=O)C(C)=C(C)C1OCCc1ccc(OC)c(OC)c1` (stereo not given), the Potency result was “inactive”.

Turning to `COc1cccc(CNc2nc3cc(-c4csc5ccccc45)sc3c(=O)n2C)c1`, the Potency entry is “inactive”.

For `C=C1C(=O)[C@]23C[C@H]1CCC2[C@@]1(C)C(C[C@@H]3O)[C@](C)(C(=O)O)CC[C@@H]1O` (stereo not given in full), the Potency was 15.8 µM (active).

Take `CCOP(=O)(OCC)C(Cc1ccccc1)N=C(c1ccccc1)c1ccccc1` (stereo not given): the Potency result was “inactive”.

For the molecule `COc1cc(=O)n2c(c1C(=O)N(C)Cc1nccs1)CCN(Cc1ccc(Cl)cc1)CC2`, the Potency entry is “inactive”.

Consider `COc1ccc(C2OC(CCc3ccccc3)Cc3[nH]c(=S)[nH]c(=O)c32)cc1` (stereo not given), for which the Potency result is “inactive”.

As for `CCc1noc(C)c1C(=O)NCCN1Cc2cc(OC)ccc2OC(CC)C1` (stereo not given), the Potency result was “inactive”.

`CC(=O)O[C@H]1CC[C@@]2(C)C(=CC[C@@H]3[C@@H]2CC[C@]2(C)C(c4cccnc4)=CC[C@@H]32)C1`: the Potency result was “inactive”.

For `NCCCNC(=S)NCCCN(Cc1ccc(Cl)cc1)c1ccc(Br)cn1`, the Potency was 35.5 µM (active).
